In all, about 330,000 compounds went through this assay and about 1,100 (0.33%) were called active.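 Rule for the calls: active = inhibition above about 40% at 20 µM (limit read from the data); inactive = the rest.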 The list comes from a sample in which actives are over-represented; it also holds similar structures and randomly drawn compounds.
What follows are compounds tested against Apelin receptor (Homo sapiens) (UniProt P35414) (assay: antagonists of human apelin receptor APJ, primary screen, CHO-K1 cells, beta-arrestin complementation, luminescence (AID 2521;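 note: cells challenged with 10 nM apelin-13 agonist together with compound; plate controls were apelin-13 plus DMSO wells for no effect and DMSO wells lacking apelin-13 for full effect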)). Conditions: at 20 µM, active compounds read high.
Chain of Apelin receptor (Homo sapiens) (P35414 whole entry, looked up): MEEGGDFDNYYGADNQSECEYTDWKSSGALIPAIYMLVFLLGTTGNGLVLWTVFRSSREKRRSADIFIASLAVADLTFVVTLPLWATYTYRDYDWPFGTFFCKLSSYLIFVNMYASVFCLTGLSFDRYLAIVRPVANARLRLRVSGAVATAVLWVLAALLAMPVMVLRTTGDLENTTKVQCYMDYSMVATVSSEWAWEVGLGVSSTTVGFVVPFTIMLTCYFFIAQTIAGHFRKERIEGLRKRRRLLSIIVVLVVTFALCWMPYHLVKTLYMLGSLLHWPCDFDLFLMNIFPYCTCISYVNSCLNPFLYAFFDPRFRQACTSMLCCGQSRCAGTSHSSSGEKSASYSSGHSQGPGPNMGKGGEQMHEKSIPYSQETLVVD

inhibition, active:
COc1cc(/C=C2/SC(=S)N(Cc3ccccc3)C2=O)cc(OC)c1O 44.9%, CC1CC2=C(CC1/C=N/NC(N)=S)C(C)(C)CCC2 (stereo unspecified) 49.2%, Cc1cccc2cc3c(N)c(C(=O)N4CCCc5ccccc54)sc3nc12 95.8%, CN=C1C=C/C(=N/N=c2\ccn(O)cc2C)C=C1C 46%, COc1ccc(CS(=O)/C(Cl)=C(/Cl)C(=O)Nc2ccc(OC)nc2)cc1 (stereo unspecified) 67.6%, COc1cccc2sc(Nc3nc(C)c(C(C)=O)s3)nc12 60.9%, O=[N+]([O-])c1c(NCCO)cc(Sc2nc3ccccc3s2)c2nonc12 95.4%, COc1ccc(NC(=O)/C(Cl)=C(/Cl)S(=O)Cc2ccc(C)cc2)cn1 (stereo unspecified) 89.8%

inhibition, inactive:
CCOC(=O)c1cnc2nc(SCc3ccccc3Cl)[nH]n2c1=O -11.5%, CCc1nc2cccnc2n1-c1ccc(C(=O)O)cc1 1.09%, CC(=O)N1c2ccc(S(=O)(=O)N3CCC(C(=O)NCc4ccc(F)cc4)CC3)cc2CC1C (stereo unspecified) 7.14%, CC(Oc1ccccc1F)C(=O)NN (stereo unspecified) -7.83%, COc1ccc(C(=O)C[n+]2ccc(N)c(C)c2C)cc1 4.36%, O=C(CSc1nnnn1C1CCCC1)N1CCCCC1 -7.07%, Cc1c(C(=O)N2CCCc3ccccc32)sc2nc(-c3ccccc3)cn12 21%, N#CCCN(CCC#N)c1nnc(-c2ccccc2)s1 1.67%, COc1ccc(N2CCN(C(=O)CNS(=O)(=O)c3ccc(C)c(C)c3)CC2)cc1 3.43%, CNC(=O)Nc1cc(C(C)(C)C)no1 8.23%, Cn1c(N)cc(-c2ccc(F)cc2)c(C#N)c1=O 16%, COc1ccc(CCNC(=S)NC(=O)/C=C/c2ccc(C)cc2)cc1OC -38%, Cc1ccc(C(=O)OC2=CC(=O)CC(C)(C)C2)cc1 -13.7%, Cc1ccc(NC(=O)C2CC2c2ccccc2)cc1 (stereo unspecified) 0.756%, Clc1ccc(Cn2ncc3c(NCc4cccnc4)ncnc32)cc1 -0.393%, CC(=O)c1ccc(S(=O)(=O)N(C)CCCC(=O)N(C)Cc2ccccc2F)cc1 -6.03%, Cc1cccc(NC(=O)Cc2ccc(Br)cc2)n1 -4.98%, COc1cc2ccccc2cc1C(=O)Nc1nc(C)c(C(C)=O)s1 1.17%, CCNS(=O)(=O)c1ccc(NC(=O)c2cncc(Br)c2)cc1 3.77%, O=C(CSc1ncnc2c1nnn2Cc1ccc(F)cc1)NC1CCCC1 23.2%, CC(C)NC(=O)C(c1ccc(F)cc1)N(C(=O)CCC(=O)Nc1ccccn1)c1ccccc1F (stereo unspecified) 21.5%, CN(CC(=O)NCc1cccnc1)S(=O)(=O)c1cc(Cl)ccc1Cl -3.77%, O=S(N1CCCCCC1)C12CC3CC(CC(C3)C1)C2 (stereo unspecified) -12.7%, Cc1nc2nc(CSc3nc4ccccc4s3)cc(=O)n2[nH]1 -6.29%, O=C(c1ccccc1F)N(Cc1ccccc1)Cc1ccccc1 -6.53%, O=C(NCCCc1ccccc1)C1CCC(=O)N(CCc2ccc(Cl)cc2)C1 (stereo unspecified) 4.1%, Cc1ccc(SC(C)C(=O)NCc2ccc(F)cc2)cc1 (stereo unspecified) 16.8%, CC(=O)c1c(C)[nH]c(C(=O)CN2C(=O)NC(C)(C)C2=O)c1C 8.53%, Cc1nonc1OCCn1nnnc1N -11.5%, Cc1nc(CN2CCN(C(=O)CCc3nnc(Cc4c[nH]c5ccccc45)o3)CC2)cs1 21.1%, CCNC(=S)N(CCN(CC)CC)Cc1cc2cc3c(cc2[nH]c1=O)OCO3 12.3%, O=C(CN(C(=O)CNC(=O)c1cccs1)c1cccc(F)c1)NC1CCCCC1 15.9%, COc1cc2c(cc1OC)C(C)N(S(=O)(=O)c1cnc(Cl)c(Cl)c1)CC2 (stereo unspecified) -23.5%, COc1ccc(CCNC(=O)C2CCCN(S(=O)(=O)c3ccc(OC)cc3)C2)cc1 (stereo unspecified) 12.2%, Cc1ccc(CC(=O)Nc2cccc(C#N)c2)cc1 7.58%, O=C(/C=C/c1cccs1)NCc1cccnc1 -1.62%, O=C(COC(=O)CCc1nc2ccccc2c(=O)[nH]1)Nc1ccc(N2CCOCC2)cc1 5.92%, Cc1cc(C(=O)CC#N)c(C)n1-c1c(C)n(C)n(-c2ccccc2)c1=O 9.25%, CC(=O)Nc1ccc(NC(=O)CSC2=NS(=O)(=O)c3ccccc3N2)cc1 17.4%, NC(=O)NC(=O)C(OC(=O)CCNS(=O)(=O)c1ccccc1)c1ccccc1 (stereo unspecified) 12.8%, O=[N+]([O-])c1ccc(N(CCO)Cc2ccccc2)c([N+](=O)[O-])c1 -2.49%, COc1cccc(NC(=O)C/C(C)=N/NC(=O)C2CCCCC2)c1 -8.71%, CC(C)C(=O)N1CCC2(CC1)Oc1ccc(F)cc1C(=O)C21CC(c2ccccc2)=NO1 (stereo unspecified) -0.0582%
